This is an account of results in ChEMBL document CHEMBL1961873, “Compounds: GSK PKIS; Assays: Nanosyn kinase panel” (2012).

One may read the inhibition as the change of the read-out against control, counted positive when it falls.

In test [1] the target is Sphingosine kinase 1 (Homo sapiens) (UniProt Q9NYA1). The conditions noted are these: at 1 µM.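 Further: mean SPHK1 inhibition value reported from the GSK PKIS kinase panel screen.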
In test [2] the target is T1, Sphingosine kinase 2 (Homo sapiens) (UniProt Q9NRA0).
T1 sequence (whole entry): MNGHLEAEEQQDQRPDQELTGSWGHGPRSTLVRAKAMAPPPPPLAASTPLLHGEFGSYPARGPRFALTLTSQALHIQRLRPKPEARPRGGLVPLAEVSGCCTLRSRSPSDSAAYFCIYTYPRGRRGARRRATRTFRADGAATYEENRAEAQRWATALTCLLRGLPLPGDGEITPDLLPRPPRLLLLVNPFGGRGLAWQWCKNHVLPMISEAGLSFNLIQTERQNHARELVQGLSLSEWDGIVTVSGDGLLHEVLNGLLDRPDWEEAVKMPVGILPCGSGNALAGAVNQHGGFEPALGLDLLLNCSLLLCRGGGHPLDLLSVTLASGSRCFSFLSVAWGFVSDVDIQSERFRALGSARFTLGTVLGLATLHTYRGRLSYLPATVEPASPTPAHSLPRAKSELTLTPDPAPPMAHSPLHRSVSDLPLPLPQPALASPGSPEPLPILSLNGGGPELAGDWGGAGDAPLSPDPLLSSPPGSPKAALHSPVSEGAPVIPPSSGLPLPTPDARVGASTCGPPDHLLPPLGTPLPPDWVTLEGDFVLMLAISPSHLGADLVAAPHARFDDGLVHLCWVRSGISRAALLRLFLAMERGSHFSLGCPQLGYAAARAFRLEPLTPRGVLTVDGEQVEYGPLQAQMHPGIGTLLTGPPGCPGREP
As to conditions: at 0.1 µM.

In test [3] the target is T1, Sphingosine kinase 2 (Homo sapiens). The conditions noted are these: at 1 µM.
The target in test [4] is Casein kinase II subunit alpha (Homo sapiens) (UniProt P68400). The conditions noted are these: at 0.1 µM.
For test [5] the target is unchanged. As to conditions: at 1 µM.
Test [6] addresses T2, Inhibitor of nuclear factor kappa-B kinase subunit alpha (Homo sapiens) (UniProt O15111).
T2 sequence (whole entry): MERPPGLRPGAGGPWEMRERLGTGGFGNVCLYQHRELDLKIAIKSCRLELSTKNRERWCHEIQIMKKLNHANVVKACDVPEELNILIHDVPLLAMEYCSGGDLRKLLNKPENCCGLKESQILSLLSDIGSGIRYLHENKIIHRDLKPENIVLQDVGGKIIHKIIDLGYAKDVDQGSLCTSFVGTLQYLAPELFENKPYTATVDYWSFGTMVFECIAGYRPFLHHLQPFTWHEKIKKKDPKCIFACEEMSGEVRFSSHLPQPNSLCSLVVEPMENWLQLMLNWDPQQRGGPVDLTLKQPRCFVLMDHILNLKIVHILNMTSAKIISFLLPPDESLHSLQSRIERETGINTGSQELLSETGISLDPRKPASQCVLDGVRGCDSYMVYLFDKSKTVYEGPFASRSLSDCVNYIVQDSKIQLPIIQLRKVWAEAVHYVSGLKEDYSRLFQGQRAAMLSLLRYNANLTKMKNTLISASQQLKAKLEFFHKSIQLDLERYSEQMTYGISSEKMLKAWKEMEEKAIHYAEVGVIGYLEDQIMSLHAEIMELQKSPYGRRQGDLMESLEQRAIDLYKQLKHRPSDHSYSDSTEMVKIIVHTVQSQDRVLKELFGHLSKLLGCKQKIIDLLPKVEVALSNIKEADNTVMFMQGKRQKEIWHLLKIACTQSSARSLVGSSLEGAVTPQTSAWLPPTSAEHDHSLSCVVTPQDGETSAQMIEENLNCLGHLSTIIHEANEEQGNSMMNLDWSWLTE
The conditions noted are these: at 0.1 µM.

For test [7], the target named is T2, Inhibitor of nuclear factor kappa-B kinase subunit alpha (Homo sapiens). As to conditions: at 1 µM.
The target of test [8] is T3, Inhibitor of nuclear factor kappa-B kinase subunit beta (Homo sapiens) (UniProt O14920).
T3 sequence (whole entry): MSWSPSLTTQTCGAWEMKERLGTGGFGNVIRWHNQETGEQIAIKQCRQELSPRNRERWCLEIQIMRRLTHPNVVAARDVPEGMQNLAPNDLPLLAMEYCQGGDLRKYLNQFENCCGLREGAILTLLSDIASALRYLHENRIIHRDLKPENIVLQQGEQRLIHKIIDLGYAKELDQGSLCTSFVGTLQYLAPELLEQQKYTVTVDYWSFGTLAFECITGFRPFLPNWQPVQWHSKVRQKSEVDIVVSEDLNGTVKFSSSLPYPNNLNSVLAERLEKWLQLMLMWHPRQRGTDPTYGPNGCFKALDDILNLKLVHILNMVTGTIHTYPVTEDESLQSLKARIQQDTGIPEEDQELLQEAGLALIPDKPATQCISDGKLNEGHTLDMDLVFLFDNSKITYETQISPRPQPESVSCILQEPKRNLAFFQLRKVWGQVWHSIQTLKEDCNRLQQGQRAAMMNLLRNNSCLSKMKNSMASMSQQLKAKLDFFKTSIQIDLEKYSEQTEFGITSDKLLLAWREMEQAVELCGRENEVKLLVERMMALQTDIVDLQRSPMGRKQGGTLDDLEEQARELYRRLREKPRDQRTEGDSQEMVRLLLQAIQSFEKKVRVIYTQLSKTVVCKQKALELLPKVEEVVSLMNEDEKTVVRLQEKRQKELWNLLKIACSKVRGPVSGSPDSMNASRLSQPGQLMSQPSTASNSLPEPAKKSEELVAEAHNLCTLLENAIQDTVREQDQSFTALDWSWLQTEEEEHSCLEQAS
As to conditions: at 0.1 µM.

Test [9] concerns the target T3, Inhibitor of nuclear factor kappa-B kinase subunit beta (Homo sapiens). The conditions noted are these: at 1 µM.
Test [10] addresses T4, Inhibitor of nuclear factor kappa-B kinase subunit epsilon (Homo sapiens) (UniProt Q14164).
T4 sequence (whole entry): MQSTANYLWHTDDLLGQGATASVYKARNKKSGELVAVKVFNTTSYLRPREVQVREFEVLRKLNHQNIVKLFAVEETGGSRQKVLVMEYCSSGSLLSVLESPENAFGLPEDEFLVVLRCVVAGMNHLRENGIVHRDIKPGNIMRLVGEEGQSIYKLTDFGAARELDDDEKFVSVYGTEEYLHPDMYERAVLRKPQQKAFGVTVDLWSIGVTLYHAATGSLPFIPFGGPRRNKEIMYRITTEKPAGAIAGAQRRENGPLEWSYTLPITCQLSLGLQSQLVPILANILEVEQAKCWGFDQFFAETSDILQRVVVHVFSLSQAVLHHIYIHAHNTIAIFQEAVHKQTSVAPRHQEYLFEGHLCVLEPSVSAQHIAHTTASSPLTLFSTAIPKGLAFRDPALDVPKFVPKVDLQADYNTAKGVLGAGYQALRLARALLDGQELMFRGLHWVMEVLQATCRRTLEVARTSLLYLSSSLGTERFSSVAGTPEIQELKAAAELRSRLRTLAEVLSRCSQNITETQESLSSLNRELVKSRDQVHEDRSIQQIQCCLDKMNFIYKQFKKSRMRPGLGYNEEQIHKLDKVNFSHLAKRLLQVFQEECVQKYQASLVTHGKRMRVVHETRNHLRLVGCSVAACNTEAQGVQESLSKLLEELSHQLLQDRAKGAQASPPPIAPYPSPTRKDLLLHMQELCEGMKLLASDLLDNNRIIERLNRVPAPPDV
The conditions noted are these: at 0.1 µM.

The target in test [11] is T4, Inhibitor of nuclear factor kappa-B kinase subunit epsilon (Homo sapiens). As to conditions: at 1 µM.
The target in test [12] is T5, Serine/threonine-protein kinase Nek1 (Homo sapiens) (UniProt Q96PY6).
T5 sequence (whole entry): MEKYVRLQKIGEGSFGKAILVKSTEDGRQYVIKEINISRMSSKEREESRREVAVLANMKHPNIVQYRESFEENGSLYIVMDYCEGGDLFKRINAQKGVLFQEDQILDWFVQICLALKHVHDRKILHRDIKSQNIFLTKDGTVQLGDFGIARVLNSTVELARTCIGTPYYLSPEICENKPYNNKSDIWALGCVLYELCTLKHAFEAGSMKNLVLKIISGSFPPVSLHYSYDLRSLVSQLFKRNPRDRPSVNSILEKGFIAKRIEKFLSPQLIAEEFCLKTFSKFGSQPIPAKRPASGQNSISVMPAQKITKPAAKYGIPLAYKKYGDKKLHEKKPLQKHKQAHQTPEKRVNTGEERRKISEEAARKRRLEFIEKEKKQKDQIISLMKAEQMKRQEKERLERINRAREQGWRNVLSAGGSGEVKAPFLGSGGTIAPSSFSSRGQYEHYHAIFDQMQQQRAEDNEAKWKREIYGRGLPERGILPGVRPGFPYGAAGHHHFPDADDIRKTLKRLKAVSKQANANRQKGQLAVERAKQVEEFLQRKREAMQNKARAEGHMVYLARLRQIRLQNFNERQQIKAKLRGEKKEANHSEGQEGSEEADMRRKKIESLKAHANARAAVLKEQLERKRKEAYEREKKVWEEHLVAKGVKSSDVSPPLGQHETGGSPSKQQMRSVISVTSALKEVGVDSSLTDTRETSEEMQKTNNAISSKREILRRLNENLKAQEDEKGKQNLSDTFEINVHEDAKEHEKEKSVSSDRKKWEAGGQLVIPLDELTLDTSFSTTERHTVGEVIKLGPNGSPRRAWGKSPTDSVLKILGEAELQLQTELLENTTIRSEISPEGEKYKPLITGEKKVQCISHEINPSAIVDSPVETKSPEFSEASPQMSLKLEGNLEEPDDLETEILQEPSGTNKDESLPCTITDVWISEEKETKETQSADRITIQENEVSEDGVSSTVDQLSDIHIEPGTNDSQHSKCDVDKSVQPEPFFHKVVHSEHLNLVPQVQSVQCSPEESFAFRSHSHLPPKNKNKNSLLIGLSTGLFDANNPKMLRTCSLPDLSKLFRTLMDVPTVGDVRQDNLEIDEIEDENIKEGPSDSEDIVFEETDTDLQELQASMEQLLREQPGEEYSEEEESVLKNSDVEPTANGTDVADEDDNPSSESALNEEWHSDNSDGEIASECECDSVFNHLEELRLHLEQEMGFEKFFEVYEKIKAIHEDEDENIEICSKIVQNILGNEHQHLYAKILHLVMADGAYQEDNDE
The conditions noted are these: at 0.1 µM.

Test [13] addresses T5, Serine/threonine-protein kinase Nek1 (Homo sapiens). As to conditions: at 1 µM.
Test [14] deals with T6, Serine/threonine-protein kinase Nek2 (Homo sapiens) (UniProt P51955).
T6 sequence (whole entry): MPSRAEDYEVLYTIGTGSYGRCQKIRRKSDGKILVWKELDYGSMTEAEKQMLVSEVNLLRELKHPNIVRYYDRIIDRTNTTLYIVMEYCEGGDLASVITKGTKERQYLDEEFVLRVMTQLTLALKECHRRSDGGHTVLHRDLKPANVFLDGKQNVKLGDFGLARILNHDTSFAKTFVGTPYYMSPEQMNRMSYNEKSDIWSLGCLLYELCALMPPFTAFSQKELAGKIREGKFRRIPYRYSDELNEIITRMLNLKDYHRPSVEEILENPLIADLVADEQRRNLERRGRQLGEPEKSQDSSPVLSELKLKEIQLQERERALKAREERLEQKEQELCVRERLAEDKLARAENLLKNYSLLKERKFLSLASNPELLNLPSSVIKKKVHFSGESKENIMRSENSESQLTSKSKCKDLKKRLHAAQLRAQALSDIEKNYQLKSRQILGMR
The conditions noted are these: at 0.1 µM.

The target in test [15] is T6, Serine/threonine-protein kinase Nek2 (Homo sapiens). The conditions noted are these: at 1 µM.
Test [16] has as its target Serine/threonine-protein kinase Nek6 (Homo sapiens) (UniProt Q9HC98). As to conditions: at 0.1 µM.
Test [17] has the same target. The conditions noted are these: at 1 µM.
Test [18] deals with Serine/threonine-protein kinase Nek7 (Homo sapiens) (UniProt Q8TDX7). The conditions noted are these: at 0.1 µM.
Test [19] has the same target. The conditions noted are these: at 1 µM.
Test [20] concerns the target T7, Serine/threonine-protein kinase Nek9 (Homo sapiens) (UniProt Q8TD19).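 Further: reported value is the mean percent inhibition of NEK9.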
T7 sequence (whole entry): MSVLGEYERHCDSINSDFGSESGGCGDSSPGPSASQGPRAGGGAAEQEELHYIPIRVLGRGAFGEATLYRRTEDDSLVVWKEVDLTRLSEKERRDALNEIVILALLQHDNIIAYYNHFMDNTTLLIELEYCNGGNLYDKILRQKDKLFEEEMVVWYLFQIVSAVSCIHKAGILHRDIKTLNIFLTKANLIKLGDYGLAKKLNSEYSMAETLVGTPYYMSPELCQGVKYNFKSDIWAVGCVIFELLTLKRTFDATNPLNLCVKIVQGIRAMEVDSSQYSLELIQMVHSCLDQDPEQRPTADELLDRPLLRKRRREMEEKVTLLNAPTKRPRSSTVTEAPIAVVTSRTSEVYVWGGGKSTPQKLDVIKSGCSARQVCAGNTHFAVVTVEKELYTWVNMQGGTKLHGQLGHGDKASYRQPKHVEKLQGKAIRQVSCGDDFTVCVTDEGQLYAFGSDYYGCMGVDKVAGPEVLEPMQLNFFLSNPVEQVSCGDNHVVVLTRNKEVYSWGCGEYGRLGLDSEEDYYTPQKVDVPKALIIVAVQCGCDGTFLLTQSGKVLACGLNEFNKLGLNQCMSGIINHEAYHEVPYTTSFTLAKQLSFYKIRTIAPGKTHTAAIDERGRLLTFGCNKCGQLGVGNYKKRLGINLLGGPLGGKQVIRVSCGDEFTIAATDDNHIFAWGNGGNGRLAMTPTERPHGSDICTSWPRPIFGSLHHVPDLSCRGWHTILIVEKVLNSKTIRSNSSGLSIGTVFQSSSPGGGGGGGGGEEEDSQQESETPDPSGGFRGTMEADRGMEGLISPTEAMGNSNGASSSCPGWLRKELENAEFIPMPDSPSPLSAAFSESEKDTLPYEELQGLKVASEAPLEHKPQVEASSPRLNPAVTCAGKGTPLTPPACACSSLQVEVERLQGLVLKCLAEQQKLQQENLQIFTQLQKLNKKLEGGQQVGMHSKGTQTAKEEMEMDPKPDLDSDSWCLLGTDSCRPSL
The conditions noted are these: at 0.1 µM.

Chain of Casein kinase II subunit alpha (Homo sapiens) (P68400 whole entry, looked up): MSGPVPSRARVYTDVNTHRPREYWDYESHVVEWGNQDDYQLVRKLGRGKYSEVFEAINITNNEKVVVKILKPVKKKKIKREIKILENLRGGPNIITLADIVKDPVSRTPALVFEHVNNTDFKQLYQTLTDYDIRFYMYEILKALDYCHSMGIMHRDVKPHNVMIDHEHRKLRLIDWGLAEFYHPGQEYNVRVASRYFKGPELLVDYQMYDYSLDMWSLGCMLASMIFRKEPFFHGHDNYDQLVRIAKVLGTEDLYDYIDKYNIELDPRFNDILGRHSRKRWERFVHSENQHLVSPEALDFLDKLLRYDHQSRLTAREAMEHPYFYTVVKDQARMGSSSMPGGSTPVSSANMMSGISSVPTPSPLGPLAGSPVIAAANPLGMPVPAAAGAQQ
Chain of Serine/threonine-protein kinase Nek6 (Homo sapiens) (Q9HC98 whole entry): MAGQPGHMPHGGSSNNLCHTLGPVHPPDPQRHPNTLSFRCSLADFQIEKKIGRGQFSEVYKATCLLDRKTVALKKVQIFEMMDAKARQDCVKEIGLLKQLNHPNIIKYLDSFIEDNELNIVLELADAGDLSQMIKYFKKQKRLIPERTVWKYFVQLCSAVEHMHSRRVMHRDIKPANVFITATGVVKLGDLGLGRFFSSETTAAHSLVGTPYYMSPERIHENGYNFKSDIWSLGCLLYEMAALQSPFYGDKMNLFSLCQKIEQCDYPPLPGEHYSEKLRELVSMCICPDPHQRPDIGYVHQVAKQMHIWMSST
Chain of Serine/threonine-protein kinase Nek7 (Homo sapiens) (Q8TDX7 whole entry, looked up): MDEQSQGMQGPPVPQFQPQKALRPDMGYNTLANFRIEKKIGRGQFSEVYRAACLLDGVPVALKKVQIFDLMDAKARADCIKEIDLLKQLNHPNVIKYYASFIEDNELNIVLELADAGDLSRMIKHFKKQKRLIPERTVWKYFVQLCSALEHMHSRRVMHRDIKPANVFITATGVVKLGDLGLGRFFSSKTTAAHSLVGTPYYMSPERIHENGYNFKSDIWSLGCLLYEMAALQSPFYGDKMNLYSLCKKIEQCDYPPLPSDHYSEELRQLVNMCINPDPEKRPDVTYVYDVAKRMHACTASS
Chain of Sphingosine kinase 1 (Homo sapiens) (Q9NYA1 whole entry): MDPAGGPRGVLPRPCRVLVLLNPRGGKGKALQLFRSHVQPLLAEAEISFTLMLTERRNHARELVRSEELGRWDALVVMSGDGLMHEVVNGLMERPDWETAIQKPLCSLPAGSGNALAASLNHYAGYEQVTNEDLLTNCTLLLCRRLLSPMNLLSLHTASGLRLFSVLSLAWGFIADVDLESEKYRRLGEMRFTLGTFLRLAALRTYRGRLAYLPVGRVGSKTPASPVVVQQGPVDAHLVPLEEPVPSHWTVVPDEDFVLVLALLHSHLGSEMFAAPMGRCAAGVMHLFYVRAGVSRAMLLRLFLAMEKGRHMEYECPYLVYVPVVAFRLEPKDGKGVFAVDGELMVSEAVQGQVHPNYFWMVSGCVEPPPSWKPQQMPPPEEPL

Consider `COc1ccc(-c2nn3ncccc3c2-c2ccnc(Nc3ccc4c(c3)OCCO4)n2)cc1`, for which the inhibition is -0.22% in test [1]; -0.07% in [2]; 0.39% in test [3]; 7.89% in [4]; 3.92% in test [5]; 6.88% in test [6]. For the same molecule, the inhibition in test [7] was 1.71%; in test [8], 3.03%; in [9], 1.7%; in [10], 1.54%; in test [11], -0.27%; in [12], 0.11%. Also, the inhibition in [13] is 2.9%; in test [14], -0.55%; in test [15] it was 3.9%; in test [16] it was -0.41%; in test [17] it was 0.26%; in test [18] it was 2.18%. The inhibition in [19] stood at 1.38%; in test [20] it was 6.4%.
